Measured values reported in PubChem BioAssay (NCI).
Several values for one entry are separate records, joined by “and”; a condition that tells them apart may be missing. Identical values can stand only once. The panel holds about 83,000 compounds, 20% with a hit somewhere; the sample as a whole holds those more often.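 Each cell line was grown in a 96-well plate and treated with one concentration of compound for 48 hours. Values below 10 were considered active.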 Activity calls are given as the source filed them.

What was measured:
Test in all cases: NCI-60 one-dose screen, 48 h (100 = growth as untreated, 0 = no growth, -100 = all killed)
[1] = test system: SW-620 colon; conditions: 10 µM unless noted
[2] = test system: MCF7 breast
[3] = test system: HCT-116 colon; conditions: 10 µM unless noted
[4] = test system: HCC-2998 colon; conditions: 10 µM unless noted

Structure (SMILES): COC1=C(C)C(=O)C2=C(C1=O)C(CO)N1C(C#N)C3CC4C(C1C2N1CCOC41)N3C (stereo not drawn)
- growth [1]: -28% (active)
- growth ([2]; 10 µM): -0.551% (active)
- growth [3]: -33.7% (active)
- growth [4]: -87.3% (active)

Structure (SMILES): CC[C@](O)(C(=O)O)c1cc2n(c(=O)c1CO)Cc1cc3ccccc3nc1-2
- growth [1]: -30% (active)
- growth ([2]; 10 µM): 1.99% (active)
- growth [3]: -26.6% (active)
- growth [4]: -61.6% (active)

Structure (SMILES): CC(=O)O[C@H]1C[C@@H]2OC3C=C(C)CCC3(C)[C@@]1(C)[C@@]21CO1 (stereo partly drawn)
- growth [1]: 0.513% (active) and -7.31% (active)
- growth ([2]; 10 µM): -0.46% (active) and -15% (active)
- growth [3]: -22.5% (active) and -18.6% (active)
- growth [4]: -27.6% (active) and -20.3% (active)

Structure (SMILES): COc1cccc2c1cc([N+](=O)[O-])c1c(C(=O)O)cc3c(c12)OCO3
- growth [1]: 79.5% (inactive) and 109% (inactive)
- growth ([2]; 10 µM): 38.2% (inactive) and 94% (inactive)
- growth ([2]; 100 µM): 15.3% (inactive) and 2.6% (active)
- growth [3]: 72.4% (inactive) and 92.3% (inactive)
- growth [4]: 47.7% (inactive) and -1.44% (active)

Structure (SMILES): O=C1c2ccccc2C(=O)C(Cl)C1Cl (stereo not drawn)
- growth ([2]; 10 µM): -62.2% (active)
- growth [3]: -95.7% (active)
- growth [4]: 111% (inactive)

Structure (SMILES): CC[C@@]1(O)C(=O)OCc2c1cc1n(c2=O)Cc2cc3ccccc3nc2-1
- growth [1]: -1.68% (active)
- growth ([2]; 10 µM): 2.07% (active)
- growth [3]: -12.5% (active)
- growth [4]: -73.8% (active)

Structure (SMILES): CO[C@H](/C(C)=C/C=C/C(C)=C/c1coc(C)n1)[C@H](C)[C@H]1C[C@@H](O)[C@@]2(C)O[C@H]2/C=C/[C@@H](C)[C@@H]2C[C@@H](CC(=O)O2)C[C@H]2O[C@@H]2C(=O)O1
- growth [1]: 21.5% (inactive)
- growth ([2]; 10 µM): 14.7% (inactive)
- growth [3]: 4.48% (active)
- growth [4]: -25.4% (active)
